# Data taken from article PMC5540273 (PLoS ONE, 2017).
# Key:
# Conditions in all cases: concentration: 1 μM, replicates: in singlicate; n = 1
# CSNK1G1 = test system: CSNK1G1
# CSNK1G2 = test system: CSNK1G2
# CSNK1G3 = test system: CSNK1G3
# CSNK2A1 = test system: CSNK2A1
# CSNK2A2 = test system: CSNK2A2
# CTK = test system: T1, CTK
# T1 construct: gene MATK
# DAPK1 = test system: DAPK1
# DAPK2 = test system: DAPK2
# DAPK3 = test system: DAPK3
# DCAMKL1 = test system: T2, DCAMKL1
# T2 construct: gene DCLK1
# 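Further: KINOMEscan kinase panel screen.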
Compound,%Inh (CSNK1G1),%Inh (CSNK1G2),%Inh (CSNK1G3),%Inh (CSNK2A1),%Inh (CSNK2A2),%Inh (CTK),%Inh (DAPK1),%Inh (DAPK2),%Inh (DAPK3),%Inh (DCAMKL1)
FC(F)(F)c1ccc(/C=C/c2cncnc2Nc2ccc3[nH]c(Cc4ccccc4)nc3c2)cc1 [GW709199],2%,0%,4%,0%,0%,0%,0%,0%,11%,9%
COCCOCCOc1cc2ncc3c4ccc(C#N)cc4[nH]c3c2cc1OC,0%,24%,17%,75%,95.3%,0%,0%,7%,15%,20%
CN1CCN(Cc2cccc(-c3ccc4c(Nc5ccc(Oc6ccccc6)cc5)ccnc4c3)c2)CC1 [GW578342],18%,1%,2%,0%,0%,0%,100%,6%,25%,13%
Cl.Cl.NCC(NCc1ccc(-c2ccnc3[nH]ccc23)s1)c1ccccc1 (centres unmarked) [GSK1321565],0%,0%,33%,39%,37%,0%,67%,32%,71%,21%
COc1ccc(CNC(=O)NC2CCN(c3ccnc(Nc4ccc(F)cc4)n3)CC2)cc1 [GSK1379788],0%,0%,19%,0%,0%,0%,0%,0%,0%,0%
O=C(Nc1cccc(-c2nn3ncccc3c2-c2ccnc(Nc3ccccc3)n2)c1)c1c(F)cccc1F [GSK198271],19%,0%,26%,8%,11%,27%,11%,0%,1%,18%
Cc1occc1-c1ncc(OC[C@@H](N)Cc2c[nH]c3ccccc23)cc1-c1ccc2[nH]nc(C)c2c1.O=C(O)C(F)(F)F [GSK682037],76%,95.5%,93.7%,0%,8%,0%,0%,0%,2%,10%
COc1cc(Nc2nccc(N3CCC(NC(=O)c4cc5ccccc5s4)C3)n2)cc(OC)c1OC (centres unmarked) [GSK1379760],9%,13%,8%,27%,0%,0%,54%,20%,1%,13%
COc1cc(Nc2nccc(N3CCC(NC(=O)Nc4cccc(C(C)=O)c4)C3)n2)cc(OC)c1OC (centres unmarked) [GSK1379753],12%,0%,21%,13%,16%,0%,5%,0%,13%,20%
Cl.Cl.NCC(C(=O)Nc1cc(Br)c(-c2ccnc3[nH]ccc23)s1)c1ccccc1 (centres unmarked) [GSK1269851],0%,4%,35%,79%,73%,7%,0%,0%,15%,9%
COc1cccc(C(=O)Nc2cccc(Oc3ccc4nc(NC(=O)C5CC5)cn4n3)c2)c1,13%,0%,30%,0%,17%,0%,0%,4%,9%,20%
O=C(Nc1n[nH]c2cc(-c3ccoc3)ccc12)C1CC1 [SB-738481],0%,0%,12%,35%,66%,25%,6%,0%,0%,2%
COc1cc(Nc2nccc(-c3c(-c4cccc(NC(=O)c5c(F)cccc5F)c4)nn4ncccc34)n2)cc(OC)c1OC [GSK327238],16%,0%,20%,0%,4%,14%,0%,0%,0%,12%
Nc1ncc(-c2ccc3nccc(-c4ccncc4)c3c2)cc1S(=O)(=O)N1CCOCC1 [GSK1627798],0%,0%,8%,5%,1%,0%,0%,2%,9%,0%
Fc1ccc(-c2ncn(C3CCNCC3)c2-c2ccnc(Oc3ccc(-c4ccccc4)cc3)n2)cc1 [SB-245391],30%,78%,49%,0%,7%,37%,14%,5%,22%,10%
COc1ccc(Nc2nccc(NCCNC(=O)c3cc4ccccc4s3)n2)cc1 [GSK1379896],54%,0%,27%,0%,15%,0%,4%,2%,0%,10%
COC(=O)Nc1nc2ccc(Oc3ccc(NC(=O)Nc4cc(C(F)(F)F)ccc4F)cc3)cc2n1C.Cl [GW692089],6%,0%,12%,0%,1%,0%,0%,0%,0%,6%
COc1cccc(C2=C(Nc3ccc(Cl)c(C(=O)O)c3)C(=O)NC2=O)c1 [SB-390769],11%,0%,0%,0%,7%,95.9%,0%,0%,99.9%,100%
CNC(=O)c1ccccc1Nc1nc(Nc2ccc(N3CCOCC3)cc2)ncc1Cl.Cl [GSK1576028],66%,85%,56%,99.8%,99.9%,34%,95%,69%,89%,52%
c1ccc(Oc2ccc(Nc3ccnc4cc(-c5ccc(CNCCN6CCOCC6)o5)ccc34)cc2)nc1 [GW567145],2%,0%,13%,0%,18%,0%,0%,2%,18%,20%
c1ccc(-c2n[nH]cc2Nc2ccnc3ccccc23)nc1 [GW694077],100%,1%,12%,54%,68%,0%,23%,60%,66%,23%
Cl.c1ccc(-c2ccc3c(Nc4ccc5[nH]ccc5c4)ccnc3c2)nc1 [GW440138],0%,0%,25%,0%,0%,0%,5%,0%,23%,0%
COc1cc(Nc2nccc(-c3c(-c4cccc(NC(=O)c5c(F)cccc5F)c4)nn4ccccc34)n2)cc(OC)c1OC [GSK323521],20%,31%,25%,2%,6%,0%,0%,22%,19%,9%
